Data taken from PubChem BioAssay (Tox21).
Results filed as inconclusive are left out. The source made the active and inactive calls. Calls follow the shape of the dose curve; as a rule, active = well fitted cell-killing curve with a large enough effect in the repeat runs; inconclusive = weak or mixed curves; inactive = no such curve, though single readings can be large or run the other way.
% is scaled to controls: 0 for no effect and ±100 for the full control effect; potency is read from the fitted curve at half-maximal effect.

Experiment: qHTS assay for identifying genotoxic compounds that show differential cytotoxicity against isogenic chicken DT40 cell lines with known DNA damage response pathways - Rad54/Ku70 mutant cell line (AID 743015); also: nearly all actives have a fitted effect of over 60% in size
Conditions: DT40 Rad54/Ku70 mutant viability, CellTiter-Glo, 40 h; series mostly up to 66.8 µM; activity change, negative = cytotoxicity: at the top concentration
Text: National Center for Advancing Translational Sciences [NCATS]
NIH Chemical Genomics Center [NCGC]
U.S. Environmental Protection Agency [EPA]
National Institutes of Environmental Health Sciences [NIEHS]
National Toxicology Program [NTP]
U.S. Food and Drug Administration [FDA]
DNA repair pathways play a critical role in cellular homeostasis by repairing DNA damage induced by endogenous processes and xenobiotics. Isogenic chicken DT40 cell lines deficient in different DNA repair pathways can be used to identify genotoxic compounds and aid in characterizing the nature of the DNA damage induced. Two DNA repair-deficient cell lines with disrupted genes, Rad54/Ku70 or Rev3, were used to screen the Tox21 10K compound library. Possible genotoxicity was based on the presence of a significant increase in cytotoxicity in one or more of the DNA repair-deficient cell lines compared to that observed in the parental DNA repair-proficient cell line. CellTiter Glo viability assay (Promega, Madison, WI) was used to measure cell viability in these cells after compound treatment. This assay includes the data from the Rad54/Ku70 mutant cell line.
Tox21 Assay Protocol Summary:
300 DT40 mutant cells in 5 uL/well were dispensed into white, solid-bottom 1536-well plates using a Multidrop Combi (ThermoFisher Scientific, Waltham, MA) dispenser. After the assay plates were incubated at 37 C/5% CO2 for approximately 0.5 hour, 23 nL of compounds dissolved in DMSO, positive controls or DMSO only was transferred into the assay plate by a pintool work station (Kalypsys, San Diego, CA). The assay plates were incubated at 37 C/5% CO2 for 40 hours. After 5 uL per well of CellTiter-Glo reagent was added into each well of the assay plates, the plates were incubated for 30 min at room temperature and the luminescence intensity of the plates was measured using a ViewLux (PerkinElmer, Shelton, CT) plate reader.
For `CNC(=O)OCC[N+](C)(C)C`, the “activity change, negative = cytotoxicity” value was -0.0279% (inactive).
With `CCC1C(C)=NN=C(c2ccc(OC)c(OC)c2)c2cc(OC)c(OC)cc21` (stereo not given) the “activity change, negative = cytotoxicity” value was 3.04% (inactive).
For `CN[C@]1(c2ccccc2Cl)CCCCC1=O`, the “activity change, negative = cytotoxicity” value was 0.306% (inactive).
For `CCC1(c2ccccc2)C(=O)NC(=O)N(C)C1=O` (stereo not given), the “activity change, negative = cytotoxicity” value was 5.32% (inactive).
With `CCCN1CCC[C@H](c2cccc(O)c2)C1` the “activity change, negative = cytotoxicity” value was 6.39% (inactive).
In the case of `CN(C)[C@H](Cc1ccccc1)c1ccccc1`, the “activity change, negative = cytotoxicity” value is reported as -15% (inactive).
In the case of `O[C@H]1[C@H]2[C@H](O)CCCN2C[C@H]1O`, the “activity change, negative = cytotoxicity” value is reported as 5.73% (inactive).
In the case of `O=C1OC2(c3cc(Br)c(O)cc3Oc3c2cc(Br)c(O)[c]3[Hg])c2ccccc21` (stereo not given), the Potency is reported as 10.1 µM (active).
With `F/C(COc1ccc2c(c1)[nH]c1ccccc12)=C1/CN2CCC1CC2` the Potency was 7.5 µM (active).
With `C=CC[C@]1(O)CC[C@H]2[C@@H]3CCC4=CCCC[C@@H]4[C@H]3CC[C@@]21C` the “activity change, negative = cytotoxicity” value was 0.146% (inactive).
In the case of `[2H]C([2H])([2H])[C@H](N)Cc1ccccc1`, the “activity change, negative = cytotoxicity” value is reported as 4.09% (inactive).
In the case of `O=P1(N(CCCl)CCCl)NC(OO)CCO1` (stereo not given), the “activity change, negative = cytotoxicity” value is reported as -13.8% (inactive).
In the case of `CN1[C@@H]2CC[C@H]1CC(OC1c3ccccc3CCc3ccccc31)C2` (stereo not given in full), the Potency is reported as 11.4 µM (active).
For `CCCCNC(C)(C)[P+](=O)O`, the “activity change, negative = cytotoxicity” value was 0.127% (inactive).
With `CC(=O)[C@@]1(O)CC[C@H]2[C@@H]3CCC4=CC(=O)CC[C@]4(C)C3(F)[C@@H](O)C[C@@]21C` (stereo not given in full) the “activity change, negative = cytotoxicity” value was -17.8% (inactive).
With `C[C@@H](N)C(=O)c1ccccc1` the “activity change, negative = cytotoxicity” value was 3.56% [at 95.1 µM] (inactive).
In the case of `C[C@@H]([C@H](O)c1ccccc1)N(C)C`, the “activity change, negative = cytotoxicity” value is reported as 1.4% (inactive).
In the case of `CC(C)C[C@H](CN)CC(=O)O`, the “activity change, negative = cytotoxicity” value is reported as 4.84% (inactive).
In the case of `CC(C)NC(C)Cc1ccc(I)cc1` (stereo not given), the Potency is reported as 13.3 µM (active).
In the case of `CCCSc1cc(OC)c(CCN)cc1OC`, the Potency is reported as 0.258 µM (active).
For `CN[C@@H](C)Cc1ccccc1`, the “activity change, negative = cytotoxicity” value was -5.02% (inactive).
For `C/C=C(\CC)C(=O)NC(N)=O`, the “activity change, negative = cytotoxicity” value was 1.76% (inactive).
In the case of `C[C@@H]1[C@@H]2Cc3ccc(O)cc3[C@@]1(C)CCN2CC1CC1`, the “activity change, negative = cytotoxicity” value is reported as 6.08% (inactive).
With `CO[C@H]1[C@@H](O)C[C@H](O[C@H]2[C@@H](O)C[C@H](O[C@H]3[C@@H](O)C[C@H](O[C@H]4CC[C@@]5(C)[C@H](CC[C@@H]6[C@@H]5C[C@@H](O)[C@]5(C)[C@@H](C7=CC(=O)OC7)CC[C@]65O)C4)O[C@@H]3C)O[C@@H]2C)O[C@@H]1C` the Potency was 0.668 µM (active).
For `Cc1nnc2n1-c1sc(Br)cc1C(c1ccccc1Cl)=NC2`, the Potency was 26.6 µM (active).
In the case of `O=C(OCCN1CCCCC1)C(O)(c1ccccc1)c1ccccc1`, the “activity change, negative = cytotoxicity” value is reported as 0.258% (inactive).
For `C=CCC1(C(C)CCC)C(=O)N=C(S)NC1=O` (stereo not given), the “activity change, negative = cytotoxicity” value was 8.38% (inactive).
For `C[C@@H](CO)NC(=O)[C@@H]1C=C2c3cccc4[nH]cc(c34)C[C@H]2N(C)C1`, the “activity change, negative = cytotoxicity” value was 2.43% (inactive).
For `CCCCc1ccc(C(=O)O)nc1`, the “activity change, negative = cytotoxicity” value was 1.43% (inactive).
With `COc1cc([C@@H]2c3cc4c(cc3[C@@H](O)[C@H]3COC(=O)[C@H]23)OCO4)cc(OC)c1O` the Potency was 0.266 µM (active).
In the case of `C1CN(P2(N3CC3)=NP(N3CC3)(N3CC3)=NP(N3CC3)(N3CC3)=N2)CCO1` (stereo not given), the Potency is reported as 8.41 µM (active).
In the case of `Nc1ccc([N+](=O)[O-])cc1`, the Potency is reported as 14.1 µM (active).
With `CCCCCc1cc(O)c2c(c1)OC(C)(C)[C@@H]1CCC(C)=C[C@@H]21` the Potency was 10.6 µM (active).
For `NC1=NC(=O)N2CC12` (stereo not given), the “activity change, negative = cytotoxicity” value was 4.48% (inactive).
In the case of `S=C(S)N1CCNCC1`, the “activity change, negative = cytotoxicity” value is reported as 1.81% (inactive).
In the case of `C#CCN1CC(=O)N(COC(=O)C2C(C=C(C)C)C2(C)C)C1=O` (stereo not given), the “activity change, negative = cytotoxicity” value is reported as -8.61% (inactive).
For `C/C(=C\c1csc(C)n1)[C@@H]1C[C@@H]2O[C@]2(C)CCC[C@H](C)[C@H](O)[C@@H](C)C(=O)C(C)(C)[C@@H](O)CC(=O)O1`, the Potency was 0.0038 µM (active).
With `C[C@]12CC[C@H](O)C[C@H]1CC[C@@H]1[C@@H]2CC[C@]2(C)[C@@H](c3ccc(=O)oc3)C[C@H]3O[C@]132` the Potency was 13.3 µM (active).
With `N#CC(C#N)=Cc1cc(O)c(O)c(O)c1` the Potency was 21.1 µM (active).
With `CNC(C)Cc1ccccc1` (stereo not given) the “activity change, negative = cytotoxicity” value was -0.925% (inactive).
